Source: PubChem
This is one part of a sample in which hits are shown more often than they occur.
YopH inh = inhibitors of Yersinia enterocolitica YopH tyrosine phosphatase; fluorescence Ex485/Em525; inhibition, % (test concentration not listed); 0.16% of 140,000 active; AID 898; in the data active = inhibition above about 50%
Each line names hits and unclear results; the compound was inactive in the other large screens.

CCN(CC)C1=N/C(=C\c2ccco2)C(=O)N1c1ccccc1	none
CC(=O)N1CCC(N(C(=O)Nc2ccc(C)c(C)c2)C2CCCC2)CC1	none
COC(=O)NC1CCS(=O)(=O)C1 (stereo not drawn)	none
O=C1C(=O)c2cccc3cccc1c23	none
CC1=C(C(=O)OCC(C)C)C(c2ccsc2)NC(=O)N1 (stereo not drawn)	none
O=C(CC12CC3CC(CC(C3)C1)C2)N/N=C/c1ccc([N+](=O)[O-])o1	none
O=C(COC(=O)c1ccc([N+](=O)[O-])s1)Nc1ccccc1	YopH inh 50.5
Nc1ccc(Br)c2c1C(=O)c1ccccc1C2=O	none
COC(=O)c1ccc(Cl)c(NC(=O)CN2CCN(Cc3ccccc3)CC2)c1	YopH inh 63.7
CCN1C(=O)/C(=C2\SC(=S)N(c3c(C)n(C)n(-c4ccccc4)c3=O)C2=O)c2ccccc21	none
O=C(COc1ccc(Cl)cc1)Nc1cc(S(=O)(=O)N2CCCCC2)ccc1N1CCCCC1	none
CC(=O)C1=C(O)C(=O)N(c2cccc(C(=O)O)c2)C1c1ccc(F)cc1 (stereo not drawn)	none
CCCCCN(C(=O)NC(=O)NCCCC)S(C)(=O)=O	none
CC(C)(C)C(=O)[C@@H]1[C@@H]2C(=O)N(C3CCCCC3)C(=O)[C@@H]2[C@H]2c3ccccc3C=CN12	none
Cc1cc(C)n(CC(=O)N2c3ccccc3Sc3ccccc32)n1	none
O=C1C(Nc2ccccc2)=C(N2CCCCC2)C(=O)c2ccccc21	YopH inh 98.3
CC(=O)N(Cc1ccc(F)cc1)C1=C(NCCc2ccccc2)C(=O)c2ccccc2C1=O	none
CC(=O)Nc1nonc1NC(C)=O	none
COc1ccccc1-c1ccc(/C=C2/C=C(CC(C)C)OC2=O)o1	none
Cc1cccc(NCc2nc(-c3ccccc3)no2)c1	none
Cc1n[nH]c(C)c1CCCOc1ccccc1	none
COc1ccc(N2C(=O)[C@@H]3[C@H](C2=O)[C@H](C(=O)c2ccc(OC(C)=O)cc2)N2N=CC=C[C@@H]32)cc1	none
CC(C)(C)c1ccc(NC(=O)COC(=O)c2ccc([N+](=O)[O-])s2)cc1	none
O=C(/C(=C(\[O-])c1ccccc1)[n+]1ccc2ccccc2c1)c1ccc(Cl)cc1	none
CC(=O)N1[C@@H]2CC3C4CC=C5C[C@@H](O)CC[C@]5(C)C4CC[C@]3(C)[C@@]21C(C)=O (stereo partly drawn)	none
O=C1CCC(=O)N1CC(=O)N1c2ccccc2Sc2ccccc21	YopH inh 53.5
COc1cccc(OCCc2c(C)n[nH]c2C)c1	none
O=C(c1cccc(F)c1)N1CCN=C1SCc1cccnc1	none
O=C(CN1CCCC1)N1c2ccccc2Sc2ccc(C(F)(F)F)cc21	none
Cc1oc2ccccc2c1-c1cn2c(n1)SCC2	YopH inh 55.4
CC(=O)OCCCNc1cc(SCc2ccco2)c2nonc2c1[N+](=O)[O-]	YopH inh 69.4
O=S(=O)(NCc1ccc(Cl)cc1)c1cnc[nH]1	none
Cc1nc(C(=O)Nc2ccc(Cl)cc2)nn1-c1ccc([N+](=O)[O-])cc1	none
CCCC(=O)OCCNc1cc(SCc2ccco2)c2nonc2c1[N+](=O)[O-]	none
CC(C)Oc1ccc(N2C(=O)c3ccccc3C2=O)cc1	none
CCN(CC)c1ccc(N2C(=O)c3ccccc3C2=O)cc1	none
COc1ccc(N2C(=O)[C@@H]3[C@H](C2=O)[C@H]2c4ccccc4C=CN2[C@@H]3C(C)=O)cc1	YopH inh 60.5
CCOC(=O)c1nc(N)c(=O)n(-c2ccc(C)cc2)n1	none
COc1cccc(OCCSc2nnc3sc4ccccc4n23)c1	none
CCOc1ccccc1NC(=O)CC1Nc2ccccc2NC1=O (stereo not drawn)	none
CC(C)NC(=O)c1c(O)c2ccccc2[nH]c1=O	none
CC(=O)N1C(=O)/C(=C2\SC(=S)N(c3c(C)n(C)n(-c4ccccc4)c3=O)C2=O)c2ccccc21	YopH inh 99.2
COc1cccc(NC(=O)COC(=O)COc2ccccc2[N+](=O)[O-])c1	none
Cc1ccc(-c2nnn(CC(=O)NC3CCN(Cc4ccccc4)CC3)n2)cc1	none
O=S(=O)(NC1CCCC1)c1ccccc1Cl	none
O=C(Cn1c(=O)c(=O)n(Cc2ccccc2)c2ccc(Cl)cc21)Nc1cccc(F)c1	none
CCCCC(=O)C1=C(N2CCCC2)CC(C)(C)CC1=O	none
CC(=O)Nc1cc(OC(C)=O)c2nonc2c1OC(C)=O	YopH inh 75.9
O=C(c1ccco1)N1CCN=C1SCc1cccnc1	none
Cc1cc(C(=O)N/N=C/c2cccc([N+](=O)[O-])c2O)n[nH]1	none
O=C(/C(=C(\[O-])c1ccccc1)[n+]1ccc2ccccc2c1)c1ccc([N+](=O)[O-])cc1	none
COC(=O)c1cccc(NC(=O)CN2CCN(Cc3ccccc3)CC2)c1	none
CNC1=C(N(C(C)=O)c2ccc(Br)cc2)C(=O)c2ccccc2C1=O	YopH inh 84.0
C=CCOC(=O)C1=C(C)NC(=O)NC1/C=C/c1ccccc1 (stereo not drawn)	none
CCOC(=O)c1nc(C)n(-c2ccc(Cl)cc2)n1	YopH inh 51.9
CCO/C=C1/C(=O)N(C)C(=O)c2cc(OC)ccc21	none
O=C(/C(=C(\[O-])c1ccccc1)[n+]1ccc2ccccc2c1)c1ccccc1	YopH inh 69.2
C=CCOC(=O)C1=C(C)NC(=O)NC1/C=C/c1ccccc1OC (stereo not drawn)	none
O=C(c1cccs1)N1CCN=C1SCc1cccnc1	YopH inh 50.5
CN(C1=C(N2CCCCC2)C(=O)c2ccccc2C1=O)c1ccccc1	none
COc1cccc(CN2CCN(CC(=O)Nc3ccccc3Cl)CC2)c1	none
CCSc1nnc(Nc2ccccc2)s1	none
Cc1cccc(OCCCCc2c(C)n[nH]c2C)c1	YopH inh 70.2
CCCSc1cc(NCCOC(C)=O)c([N+](=O)[O-])c2nonc12	none
CC1=C(C(=O)OCC(C)C)C2(O)C(=O)c3ccccc3C2(O)N1 (stereo not drawn)	YopH inh 68.7
CCOc1cc(NC(=O)C2CCCO2)c(OCC)cc1NC(C)=O (stereo not drawn)	none
O=C(O)/C=C/c1ccccc1Oc1ccccc1	none
CCO/C=C1/C(=O)N(CC)c2ccccc21	none
Cc1c(N2C(=O)/C(=C3/C(=O)N(C)c4ccccc43)SC2=S)c(=O)n(-c2ccccc2)n1C	none
O=C(NCc1ccccc1)C1CCCN1S(=O)(=O)c1cccc2cccnc12 (stereo not drawn)	YopH inh 80.2
CCO/C=C1\C(=O)N(c2ccccc2)C(=O)c2ccccc21	YopH inh 89.1
O=C(COC(=O)c1ccc([N+](=O)[O-])s1)NCc1ccccc1	none
CCn1c(SCC(=O)NC(C)(C)C)nc(O)cc1=O	none
COc1ccccc1C1CC(=O)NC(C)=C1C(=O)OCC(C)C (stereo not drawn)	none
O=C(NCc1ccco1)Oc1ccccc1	none
O=C1C(=O)c2ccccc2-c2ccccc21	YopH inh 100.4
CN1Cc2c(N3CCOCC3)nc(SCc3ccccc3)c(C#N)c2CC1(C)C	none
CCNC(=O)CC1C(=O)N(c2cccc(OC)c2)C(=O)N1CCOC (stereo not drawn)	none
O=C(NC1CCCCCC1)C1CCCN1S(=O)(=O)c1cccc2cccnc12 (stereo not drawn)	none
Cc1cccc(NC(=O)COc2cccc3c2CCN(Cc2ccccc2)C3=O)c1C	none
CCO/C=C1/C(=O)N(Cc2ccccc2)C(=O)c2ccccc21	YopH inh 101.4
C=CCOC(=O)C1=C(C)NC2(O)c3ccccc3C(=O)C12O (stereo not drawn)	YopH inh 77.6
Cc1ccc(N2C(=O)/C(=C/c3ccco3)SC2=S)cc1	none
O=C(NC1CCCC1)C1CCCN1S(=O)(=O)c1cccc2cccnc12 (stereo not drawn)	none
CC(=O)C1=C(c2ccc(Br)cc2)C(=O)c2ccccc2C1=O	none
CC1CC(Nc2cccc(O)c2)=CC(=O)O1 (stereo not drawn)	none
Cc1cc(C)n(C(=O)CNC(=O)c2ccco2)n1	none
